Source: PubChem BioAssay (National Center for Advancing Translational Sciences (NCATS))
PINK1 expr mod – modulators of PINK1 expression | AID 624263 | Potency, µM (doses to about 76.6 µM), for the others: at the highest dose activation (PINK1 increase), most hits filed as activators | actives 0.2% (n = 410,000) | PINK1 immunofluorescence, high-content cytometry, 24 h; active = well fitted activation curve with a large enough effect; inconclusive = small, poorly fitted or top-dose-only effect; cell line not stated here; also: % of control where 0% means no effect; nearly all actives have a fitted effect of over 65% in size
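A stable cell line was treated with compounds at 5 concentrations for 24 hours, with CCCP as control. PINK1 levels and mitochondrial localization were measured by immunofluorescence with mitochondrial, cell and nuclear markers after fixation, read by laser-scanning cytometry.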
KB-3-1 cytotox – kills parental KB-3-1 adenocarcinoma cells | KB-3-1 viability, CellTiter-Glo ATP luminescence, 72 h | Potency, µM (titrated, usually from 46.1 µM), most hits filed as cytotoxic | actives 1.4% (n = 400,000) | AID 1347075; also: % is scaled to controls: 0 for no effect and ±100 for the full control effect; nearly all actives have a fitted effect of over 60% in size
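Cytotoxicity measured as CellTiter-Glo luminescence after 72 h at 37 C. Compound titrations were pinned onto drug-naive KB-3-1 parental adenocarcinoma cells grown in DMEM with 10% FBS, and normalized data fitted to concentration-response curves.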
SW480 rereplic – inducers of DNA re-replication in SW480 colon cancer cells | SW480 DNA re-replication, Hoechst DNA content imaging, 48 h | Potency, µM (doses to about 46.1 µM), inactives show top-dose re-replication activation, usual class: activators | actives 1.8% (n = 340,000) | AID 624297; also: % of control where 0% means no effect; nearly all actives have a fitted effect of over 55% in size
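Quantitative HTS format with DMSO vehicle controls; 48 hr drug incubation at 37 C, then 40 min Hoechst staining and scanning imager measurement at 405 nm excitation.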
12-LOX inh – blocks human arachidonate 12S-lipoxygenase. purified 12hLO, xylenol orange hydroperoxide absorbance. P18054. AID 1671190. Potency, µM (series often up to 108 µM), for the others: top-dose activity change, negative = inhibition, most hits filed as inhibitors. actives 1.1% (n = 580,000); also: % is scaled to controls: 0 for no effect and ±100 for the full control effect
Target sequence (P18054 whole entry, looked up): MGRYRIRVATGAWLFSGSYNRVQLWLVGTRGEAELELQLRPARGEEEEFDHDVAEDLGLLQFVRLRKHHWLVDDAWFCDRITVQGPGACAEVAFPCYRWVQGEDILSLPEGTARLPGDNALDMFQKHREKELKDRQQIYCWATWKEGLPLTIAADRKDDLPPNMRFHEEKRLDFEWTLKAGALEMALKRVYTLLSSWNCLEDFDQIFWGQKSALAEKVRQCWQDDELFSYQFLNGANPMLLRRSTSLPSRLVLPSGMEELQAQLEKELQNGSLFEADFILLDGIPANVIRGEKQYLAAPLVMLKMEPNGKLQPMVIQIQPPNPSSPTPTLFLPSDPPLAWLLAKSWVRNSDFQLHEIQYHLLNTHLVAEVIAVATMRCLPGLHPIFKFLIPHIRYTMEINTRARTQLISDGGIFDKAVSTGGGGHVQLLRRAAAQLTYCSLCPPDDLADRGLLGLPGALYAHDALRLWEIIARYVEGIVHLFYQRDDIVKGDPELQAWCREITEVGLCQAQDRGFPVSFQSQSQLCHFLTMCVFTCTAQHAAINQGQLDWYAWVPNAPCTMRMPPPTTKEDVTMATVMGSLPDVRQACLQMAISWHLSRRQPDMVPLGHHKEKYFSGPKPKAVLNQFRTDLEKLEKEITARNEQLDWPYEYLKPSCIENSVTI
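Purified human 12hLO (150 nM final) in 25 mM Hepes, 0.01% Triton X-100, pH 7.0 was preincubated 15 min at room temperature with compound. Then 40 uM arachidonic acid was added, 30 min. Hydroperoxide was read by Fe-XO absorbance ratio 573/405 nm.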
MCF10A rerep – DNA re-replication induction in MCF 10a cells | Potency, µM (titrated, usually from 46.1 µM), for the others: at the top dose activity, positive = re-replication, hits mostly activators | AID 624296 | actives 2.9% (n = 350,000) | MCF 10A DNA re-replication, Hoechst nuclear intensity, 48 h; also: % of control where 0% means no effect; nearly all actives have a fitted effect of over 50% in size
KB-V1 MDR tox – KB-V1 MDR subline cytotoxicity. KB-V1 MDR cells viability, CellTiter-Glo, 72 h. Potency, µM (titrated, usually from 46.1 µM), usual class: cytotoxic. actives 3.4% (n = 400,000); also: % is scaled to controls: 0 for no effect and ±100 for the full control effect; nearly all actives have a fitted effect of over 60% in size
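KB-V1 cells (P-gp-expressing MDR subline of KB-3-1) in phenol-red-free DMEM with 10% FBS were exposed to library compounds over a concentration series for 72 h at 37 degrees C. Viability read by CellTiter-Glo luminescence; concentration-effect curves fitted after normalization.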
* hit, by the source's call. Most compounds without a hit are left out; they make up all but 5.8% or so of the library. Unless noted, calls follow the shape of the dose curve; as a rule, active = well fitted curve in the direction sought with a large enough effect; inconclusive = small, poorly fitted or top-dose-only effect, or another doubt; inactive = no such curve, though single readings can be large; an effect the other way counts as inactive or inconclusive. Potency is read from the fitted curve at half-maximal effect.

What do the screens show for `CCOCCCNc1nc2nc3ccc(C)cn3c(=O)c2cc1C(=O)NCC1CCCO1` (stereo unspecified)?
PINK1 expr mod: 2.6%; KB-3-1 cytotox: inactive; SW480 rereplic: 9.2µM*; 12-LOX inh: -18.6%; MCF10A rerep: 10.3µM*; KB-V1 MDR tox: inactive

Results for COc1ccc(C(=O)O/N=C/c2c(C(F)(F)F)nn(C)c2SCc2ccccc2Cl)cc1 ?
PINK1 expr mod: -1.0%; KB-3-1 cytotox: 7.31µM*; SW480 rereplic: inconclusive; 12-LOX inh: -23.3%; MCF10A rerep: inconclusive; KB-V1 MDR tox: inconclusive

What do the screens show for `C=CCn1c2ccccc2c(=O)c2cc(C#CC3(O)CCCCC3)ccc21`?
PINK1 expr mod: 3.4%; KB-3-1 cytotox: inconclusive; SW480 rereplic: 9.2µM*; 12-LOX inh: -8.4%; MCF10A rerep: inconclusive; KB-V1 MDR tox: inactive

What do the screens show for `CC1(C)CC(NC(=O)Nc2ccc(OC(F)F)cc2)CC(C)(C)N1`?
12-LOX inh: 10.3%

What do the screens show for `S=C(NNc1ccnc2cc(Cl)ccc12)Nc1ccc(Cl)cc1Cl`?
PINK1 expr mod: 8.91µM*; KB-3-1 cytotox: inconclusive; SW480 rereplic: 11.3%; 12-LOX inh: inconclusive; MCF10A rerep: inconclusive; KB-V1 MDR tox: inconclusive

What do the screens show for `COc1ccc(-c2nc(NC(=O)c3ccc(OCC(=O)Nc4ccc(F)cc4)c(OC)c3)sc2C)cc1`?
PINK1 expr mod: -2.7%; KB-3-1 cytotox: inactive; SW480 rereplic: 20.5%; 12-LOX inh: -19.9%; MCF10A rerep: 20.6µM*; KB-V1 MDR tox: inactive

Results for Cc1ccc(S(=O)(=O)CCC(=O)OCC(=O)c2ccc3c(c2)-c2ccccc2C3)cc1 ?
12-LOX inh: 14.7%

Results for O=C(c1ccccc1)c1nn(-c2ccc(Cl)cc2)c(=O)cc1C(F)(F)F ?
PINK1 expr mod: -0.6%; KB-3-1 cytotox: inconclusive; SW480 rereplic: inconclusive; 12-LOX inh: 14.8%; MCF10A rerep: 11.6µM*; KB-V1 MDR tox: 18.4µM*

What do the screens show for `CCn1c(=O)c([N+](=O)[O-])c(NCCN(C)C)c2ccccc21`?
PINK1 expr mod: 2.0%; KB-3-1 cytotox: inactive; SW480 rereplic: -41.7%; 12-LOX inh: -2.0%; MCF10A rerep: -3.3%; KB-V1 MDR tox: inactive

How did C=CCNC(=S)N/N=C/c1ccc(-c2cc(Cl)ccc2Cl)o1 do in these assays?
PINK1 expr mod: 12.1%; KB-3-1 cytotox: inactive; SW480 rereplic: 22.8%; 12-LOX inh: 236.8%; MCF10A rerep: inconclusive; KB-V1 MDR tox: inactive

Results for COc1ccc(NC(=O)C(=O)c2c[nH]c3ccc(Br)cc23)cc1 ?
12-LOX inh: -2.9%

What do the screens show for `Cc1cc(N2CCOC(C(F)(F)F)C2)nc(-c2ccccc2)n1` (stereo unspecified)?
12-LOX inh: 76.5%

What do the screens show for `Cc1nccn1CC(O)Cn1c2ccccc2c2ccccc21` (stereo unspecified)?
PINK1 expr mod: -0.7%; KB-3-1 cytotox: inactive; SW480 rereplic: -11.2%; 12-LOX inh: 0.0%; MCF10A rerep: 20.6µM*; KB-V1 MDR tox: inactive

What do the screens show for `COc1ccc(C(=O)O)cc1N1C(=O)Nc2ccccc2N1O`?
PINK1 expr mod: 0.4%; KB-3-1 cytotox: inactive; SW480 rereplic: -3.7%; 12-LOX inh: 44.7µM*; MCF10A rerep: 2.0%; KB-V1 MDR tox: inactive

What do the screens show for `COc1ccc(S(=O)(=O)N2c3cc(C)ccc3OCC2C(C)(C)C)cc1` (stereo unspecified)?
PINK1 expr mod: 6.1%; KB-3-1 cytotox: 5.8µM*; SW480 rereplic: 5.8µM*; 12-LOX inh: 0.0%; MCF10A rerep: 2.59µM*; KB-V1 MDR tox: 5.17µM*

Results for Cc1cc2c(cc1C)CSC(c1ccc3ccccc3c1O)SC2 ?
PINK1 expr mod: 13.0%; KB-3-1 cytotox: inactive; SW480 rereplic: 4.5%; 12-LOX inh: 0.0%; MCF10A rerep: 16.4%; KB-V1 MDR tox: inactive

How did CSc1nsc(/C=C/Nc2ccc(C(=O)O)cc2)c1C#N do in these assays?
PINK1 expr mod: 2.2%; KB-3-1 cytotox: inactive; SW480 rereplic: inconclusive; 12-LOX inh: inconclusive; MCF10A rerep: 5.17µM*; KB-V1 MDR tox: inactive
